Laboratory results: the supplement of paper PMC11732987, “Enantioselective OTUD7B fragment discovery through chemoproteomics screening and high-throughput optimisation” (Communications Chemistry, 2025)

Assays:
Test in all cases: log2 ratio of Biotin-Ahx-Ub-VS probe labelling (fragment/DMSO); higher = less target engagement (more negative = stronger competition), active = hit call of the paper (q ≤ 0.05, log2 ratio ≤ -1)
Details in all cases: compound concentration: 200 uM; treatment time: 3 h
[1] = biological target: T1, USP19 (UniProt O94966)
T1 sequence (whole entry): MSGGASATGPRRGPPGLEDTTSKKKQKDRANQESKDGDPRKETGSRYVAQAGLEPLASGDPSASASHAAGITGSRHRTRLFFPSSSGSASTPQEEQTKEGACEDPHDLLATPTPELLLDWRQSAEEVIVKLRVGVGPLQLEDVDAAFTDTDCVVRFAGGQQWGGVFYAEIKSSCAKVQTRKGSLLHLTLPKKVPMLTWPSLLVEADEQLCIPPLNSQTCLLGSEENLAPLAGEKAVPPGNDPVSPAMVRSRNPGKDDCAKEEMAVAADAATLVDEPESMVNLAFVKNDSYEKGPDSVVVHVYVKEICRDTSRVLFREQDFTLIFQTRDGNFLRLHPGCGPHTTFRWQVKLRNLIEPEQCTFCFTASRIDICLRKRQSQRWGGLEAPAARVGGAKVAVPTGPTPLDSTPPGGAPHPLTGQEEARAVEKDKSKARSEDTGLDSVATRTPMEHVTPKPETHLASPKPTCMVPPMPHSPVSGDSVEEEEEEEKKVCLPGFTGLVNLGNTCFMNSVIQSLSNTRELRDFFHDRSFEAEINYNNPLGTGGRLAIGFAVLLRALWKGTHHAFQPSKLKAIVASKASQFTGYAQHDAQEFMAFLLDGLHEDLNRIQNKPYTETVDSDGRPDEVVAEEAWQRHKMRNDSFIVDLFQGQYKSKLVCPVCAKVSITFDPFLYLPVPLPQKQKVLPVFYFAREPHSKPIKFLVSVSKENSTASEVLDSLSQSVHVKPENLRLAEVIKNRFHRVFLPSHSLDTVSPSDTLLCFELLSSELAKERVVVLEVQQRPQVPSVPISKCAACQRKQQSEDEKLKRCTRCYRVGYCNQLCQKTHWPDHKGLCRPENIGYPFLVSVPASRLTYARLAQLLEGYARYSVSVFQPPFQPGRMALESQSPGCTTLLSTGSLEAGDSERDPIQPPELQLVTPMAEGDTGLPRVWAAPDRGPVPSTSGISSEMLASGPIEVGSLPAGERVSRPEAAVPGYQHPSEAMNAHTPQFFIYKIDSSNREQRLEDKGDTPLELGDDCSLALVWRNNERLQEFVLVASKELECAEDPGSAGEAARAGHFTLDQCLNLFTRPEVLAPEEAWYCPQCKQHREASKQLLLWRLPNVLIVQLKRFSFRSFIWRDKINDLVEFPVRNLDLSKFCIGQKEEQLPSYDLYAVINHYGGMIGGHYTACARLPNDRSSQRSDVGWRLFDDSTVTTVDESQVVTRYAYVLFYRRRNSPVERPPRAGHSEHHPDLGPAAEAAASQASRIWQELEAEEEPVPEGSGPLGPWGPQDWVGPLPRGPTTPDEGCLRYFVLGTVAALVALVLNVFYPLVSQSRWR
Method in brief: (§1)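 Each value is an average log2 ratio of fragment to vehicle, tested by unpaired t-test. The underlying Spectronaut label-free quantities were global-median-normalised, and only proteins with ≥2 unique peptides were included. Triplicate HEK293T lysate samples (495 µg) were exposed to fragment at 200 µM or vehicle for 3 h, then to Biotin-Ahx-Ub-VS at 0.5 µM final for 1 h, before NeutrAvidin enrichment of labelled DUBs, LysC and trypsin digestion, and diaPASEF LC-MS/MS.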

[2] = biological target: T2, USP22 (UniProt Q9UPT9)
T2 sequence (whole entry): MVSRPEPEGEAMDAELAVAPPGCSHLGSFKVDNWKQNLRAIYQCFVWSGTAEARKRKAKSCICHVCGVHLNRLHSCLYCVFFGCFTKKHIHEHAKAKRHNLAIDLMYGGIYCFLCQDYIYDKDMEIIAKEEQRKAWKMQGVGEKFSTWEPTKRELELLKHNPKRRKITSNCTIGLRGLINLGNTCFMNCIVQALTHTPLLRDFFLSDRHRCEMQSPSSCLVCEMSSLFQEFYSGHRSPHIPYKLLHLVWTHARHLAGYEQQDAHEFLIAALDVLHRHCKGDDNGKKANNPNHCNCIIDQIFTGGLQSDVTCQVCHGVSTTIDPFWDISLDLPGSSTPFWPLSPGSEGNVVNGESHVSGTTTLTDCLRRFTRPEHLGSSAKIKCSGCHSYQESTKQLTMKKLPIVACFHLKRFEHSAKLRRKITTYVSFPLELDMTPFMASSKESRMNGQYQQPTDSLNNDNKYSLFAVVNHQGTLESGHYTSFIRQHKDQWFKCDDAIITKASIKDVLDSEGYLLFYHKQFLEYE
Method in brief: as §1

[3] = biological target: USP24 (UniProt Q9UPU5)
USP24, sequence (Q9UPU5 whole entry): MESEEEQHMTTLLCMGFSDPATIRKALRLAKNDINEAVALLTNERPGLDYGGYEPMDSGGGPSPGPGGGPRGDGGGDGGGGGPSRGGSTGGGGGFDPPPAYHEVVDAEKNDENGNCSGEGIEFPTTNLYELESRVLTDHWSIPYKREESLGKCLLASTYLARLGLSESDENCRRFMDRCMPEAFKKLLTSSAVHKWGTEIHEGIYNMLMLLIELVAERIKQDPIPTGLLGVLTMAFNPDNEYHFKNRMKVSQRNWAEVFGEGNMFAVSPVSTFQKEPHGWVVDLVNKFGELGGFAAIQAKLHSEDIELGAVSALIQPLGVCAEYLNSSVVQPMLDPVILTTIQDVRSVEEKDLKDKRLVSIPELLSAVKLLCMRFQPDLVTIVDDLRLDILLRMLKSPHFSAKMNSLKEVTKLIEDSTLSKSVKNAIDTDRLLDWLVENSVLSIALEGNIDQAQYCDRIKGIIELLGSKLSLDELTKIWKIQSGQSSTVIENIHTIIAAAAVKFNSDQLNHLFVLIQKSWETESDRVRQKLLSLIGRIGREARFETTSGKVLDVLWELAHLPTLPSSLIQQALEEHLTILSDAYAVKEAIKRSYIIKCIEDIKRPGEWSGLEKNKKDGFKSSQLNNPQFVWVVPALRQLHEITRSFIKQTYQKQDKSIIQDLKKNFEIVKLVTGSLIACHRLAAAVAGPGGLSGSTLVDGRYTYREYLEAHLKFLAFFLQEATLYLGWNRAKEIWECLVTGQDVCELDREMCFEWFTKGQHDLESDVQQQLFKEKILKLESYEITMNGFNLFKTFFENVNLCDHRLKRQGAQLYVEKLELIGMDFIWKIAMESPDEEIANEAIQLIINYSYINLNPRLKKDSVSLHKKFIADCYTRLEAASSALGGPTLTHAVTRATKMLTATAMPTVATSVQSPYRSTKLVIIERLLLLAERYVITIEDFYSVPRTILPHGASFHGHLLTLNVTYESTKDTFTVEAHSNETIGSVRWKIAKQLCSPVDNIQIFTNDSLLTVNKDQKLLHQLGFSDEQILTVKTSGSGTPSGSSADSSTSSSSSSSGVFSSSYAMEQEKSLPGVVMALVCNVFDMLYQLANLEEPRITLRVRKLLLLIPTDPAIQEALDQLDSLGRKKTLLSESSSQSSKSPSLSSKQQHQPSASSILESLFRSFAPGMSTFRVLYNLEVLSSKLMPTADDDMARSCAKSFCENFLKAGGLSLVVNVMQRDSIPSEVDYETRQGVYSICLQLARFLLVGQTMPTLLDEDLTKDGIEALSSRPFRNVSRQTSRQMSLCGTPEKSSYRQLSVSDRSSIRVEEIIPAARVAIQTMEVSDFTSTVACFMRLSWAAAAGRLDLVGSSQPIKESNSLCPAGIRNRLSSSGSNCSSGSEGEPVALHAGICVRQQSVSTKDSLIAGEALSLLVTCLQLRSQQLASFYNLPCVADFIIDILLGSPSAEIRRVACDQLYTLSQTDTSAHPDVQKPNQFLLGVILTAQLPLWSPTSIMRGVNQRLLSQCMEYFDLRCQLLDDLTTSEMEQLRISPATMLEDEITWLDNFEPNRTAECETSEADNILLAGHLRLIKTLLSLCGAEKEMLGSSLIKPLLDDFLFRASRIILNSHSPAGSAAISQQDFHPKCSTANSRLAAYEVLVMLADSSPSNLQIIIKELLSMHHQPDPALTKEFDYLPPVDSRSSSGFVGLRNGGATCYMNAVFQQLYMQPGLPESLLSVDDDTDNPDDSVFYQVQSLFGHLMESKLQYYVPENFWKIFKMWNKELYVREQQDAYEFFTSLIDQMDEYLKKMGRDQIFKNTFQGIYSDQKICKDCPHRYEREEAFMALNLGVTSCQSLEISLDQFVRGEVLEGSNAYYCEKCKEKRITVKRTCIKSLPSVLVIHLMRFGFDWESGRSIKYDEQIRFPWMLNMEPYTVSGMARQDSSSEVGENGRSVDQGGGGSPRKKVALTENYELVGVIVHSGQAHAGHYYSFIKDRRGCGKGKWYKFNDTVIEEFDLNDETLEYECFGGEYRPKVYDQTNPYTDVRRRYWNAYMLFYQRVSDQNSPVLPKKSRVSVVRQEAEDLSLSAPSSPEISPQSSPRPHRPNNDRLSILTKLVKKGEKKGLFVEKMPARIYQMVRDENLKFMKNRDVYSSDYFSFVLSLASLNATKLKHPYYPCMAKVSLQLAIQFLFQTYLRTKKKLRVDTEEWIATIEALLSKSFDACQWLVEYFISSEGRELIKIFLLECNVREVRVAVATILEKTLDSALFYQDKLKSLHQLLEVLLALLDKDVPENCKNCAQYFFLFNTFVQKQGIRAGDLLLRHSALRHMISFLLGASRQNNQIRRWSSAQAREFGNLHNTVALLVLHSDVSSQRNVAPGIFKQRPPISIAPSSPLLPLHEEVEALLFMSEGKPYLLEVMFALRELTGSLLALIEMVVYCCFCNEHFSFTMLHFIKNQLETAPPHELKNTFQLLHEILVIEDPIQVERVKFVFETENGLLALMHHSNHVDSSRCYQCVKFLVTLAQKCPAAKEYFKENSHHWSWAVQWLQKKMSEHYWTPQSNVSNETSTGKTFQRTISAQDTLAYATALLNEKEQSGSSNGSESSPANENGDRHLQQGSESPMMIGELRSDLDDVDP
Method in brief: as §1

[4] = biological target: T3, USP25 (UniProt Q9UHP3)
T3 sequence (whole entry): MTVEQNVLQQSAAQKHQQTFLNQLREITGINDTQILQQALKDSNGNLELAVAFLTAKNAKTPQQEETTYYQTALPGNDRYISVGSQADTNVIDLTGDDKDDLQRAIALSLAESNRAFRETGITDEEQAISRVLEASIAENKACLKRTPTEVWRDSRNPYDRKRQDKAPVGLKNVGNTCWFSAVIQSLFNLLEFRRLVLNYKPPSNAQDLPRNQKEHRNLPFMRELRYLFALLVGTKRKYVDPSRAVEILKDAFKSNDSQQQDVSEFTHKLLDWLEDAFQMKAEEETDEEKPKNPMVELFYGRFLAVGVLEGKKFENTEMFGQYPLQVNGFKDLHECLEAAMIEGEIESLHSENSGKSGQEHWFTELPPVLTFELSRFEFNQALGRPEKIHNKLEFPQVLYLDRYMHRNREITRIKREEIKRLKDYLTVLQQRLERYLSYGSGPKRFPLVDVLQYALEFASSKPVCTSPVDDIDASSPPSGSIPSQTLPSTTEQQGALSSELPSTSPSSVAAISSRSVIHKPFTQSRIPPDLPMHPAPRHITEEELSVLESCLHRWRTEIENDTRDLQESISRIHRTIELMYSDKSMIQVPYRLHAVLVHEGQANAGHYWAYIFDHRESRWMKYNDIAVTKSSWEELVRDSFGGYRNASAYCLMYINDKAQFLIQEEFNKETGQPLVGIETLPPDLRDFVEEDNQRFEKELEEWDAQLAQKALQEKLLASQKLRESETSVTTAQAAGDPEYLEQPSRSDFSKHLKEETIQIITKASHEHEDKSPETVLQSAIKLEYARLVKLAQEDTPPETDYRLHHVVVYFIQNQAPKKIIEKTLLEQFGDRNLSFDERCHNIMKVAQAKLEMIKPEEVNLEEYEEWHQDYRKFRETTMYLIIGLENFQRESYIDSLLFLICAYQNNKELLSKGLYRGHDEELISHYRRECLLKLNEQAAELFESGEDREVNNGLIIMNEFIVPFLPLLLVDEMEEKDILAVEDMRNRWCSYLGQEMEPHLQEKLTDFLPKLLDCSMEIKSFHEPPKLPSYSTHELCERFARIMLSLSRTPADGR
Method in brief: as §1

[5] = biological target: T4, USP28 (UniProt Q96RU2)
T4 sequence (whole entry): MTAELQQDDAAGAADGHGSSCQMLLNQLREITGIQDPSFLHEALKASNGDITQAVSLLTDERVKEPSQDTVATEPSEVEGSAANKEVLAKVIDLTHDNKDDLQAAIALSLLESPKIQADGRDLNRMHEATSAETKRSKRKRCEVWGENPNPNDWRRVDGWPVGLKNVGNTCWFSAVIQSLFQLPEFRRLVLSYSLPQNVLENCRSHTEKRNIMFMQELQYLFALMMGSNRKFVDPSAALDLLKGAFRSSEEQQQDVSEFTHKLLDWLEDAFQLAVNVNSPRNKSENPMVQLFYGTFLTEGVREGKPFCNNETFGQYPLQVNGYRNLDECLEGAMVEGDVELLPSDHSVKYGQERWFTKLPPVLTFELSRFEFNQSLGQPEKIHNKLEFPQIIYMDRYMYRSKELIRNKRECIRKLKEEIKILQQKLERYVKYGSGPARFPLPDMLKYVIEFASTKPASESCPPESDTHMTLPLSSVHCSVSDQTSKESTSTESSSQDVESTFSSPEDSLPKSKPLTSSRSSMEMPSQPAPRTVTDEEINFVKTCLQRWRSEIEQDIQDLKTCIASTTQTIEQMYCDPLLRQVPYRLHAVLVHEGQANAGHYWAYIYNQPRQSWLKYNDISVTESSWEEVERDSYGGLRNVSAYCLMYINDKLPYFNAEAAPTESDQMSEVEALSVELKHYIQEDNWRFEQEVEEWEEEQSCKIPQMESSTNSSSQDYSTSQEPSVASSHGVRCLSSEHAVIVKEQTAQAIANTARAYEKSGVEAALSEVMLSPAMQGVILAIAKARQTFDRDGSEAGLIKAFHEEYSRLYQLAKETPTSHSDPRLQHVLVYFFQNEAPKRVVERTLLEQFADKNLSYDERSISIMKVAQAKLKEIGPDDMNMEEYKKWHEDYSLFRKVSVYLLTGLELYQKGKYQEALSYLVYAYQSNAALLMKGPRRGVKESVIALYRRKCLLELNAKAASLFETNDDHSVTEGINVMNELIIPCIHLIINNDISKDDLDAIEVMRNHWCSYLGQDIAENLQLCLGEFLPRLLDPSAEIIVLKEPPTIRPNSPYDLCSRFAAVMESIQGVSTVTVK
Method in brief: as §1

Measured: log2 ratio of Biotin-Ahx-Ub-VS probe labelling

O=C(CCl)Nc1ccc(F)cc1F
inactive: [1] -0.101 | [2] -0.241 | [3] -0.312 | [4] -0.265 | [5] -0.838
